Test results taken from the supplement of paper PMC11417369.
± gives the standard deviation of the averaged measurements. In all, about 25,000 sequences were measured (“ln(normalized median fluorescence intensity)”: median about 7.9, highest 2% from about 11 on). The list comes from a sample in which the highest values are over-represented; it also holds similar and randomly drawn sequences.

System: PfAP2-I AP2 domain 3 (GST-tagged)
Assay: gcPBM binding intensity (ln(normalized median fluorescence intensity)); higher = stronger DNA binding
Outline: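 Each value is the highest Masliner-normalised natural-log median intensity across replicate spots of either orientation of a probe. The probes were primer-extended double-stranded 36-bp intergenic genomic sequences on an Agilent 4 × 180k array, alongside negative controls, exposed for 1 h to GST-tagged P. falciparum DNA-binding domains expressed in E. coli. Bound protein was picked up with Alexa488 anti-GST antibody and scanned at 488 nm.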

Sequence | gcPBM binding intensity (ln)
TTACGCTGCTATATAGTGCACATAATATATGACCTG | 11 ± 0.24
TATAGGTATATATAAGTGCAATATATATGTATATAC [GTGCAC_site9427] | 10.9 ± 0.41
TATCAAAGTAGAAGAGATCGATGTCATATTGTGATG [GTGCAC_negctrl_site42] | 7.73 ± 0.75
TCTACAATTATAATTACACACTATAAAAAAGAAAGA [CACACA_site2984] | 7.96 ± 0.35
TTTTAAGGTGTGAAGGTGCAAAAAGGTAAATAGGAA | 11.2 ± 0.56
CACTTTAATTTATGCACACATATGGAACAACAGCCA [CACACA_site994] | 10.2 ± 0.38
TTCAAAATAAAAAATTCACACACATATATATATATA [CACACA_site8653] | 9.28 ± 0.39
TTTATTTGTGCATATACACACTTAAATATGTTTATT [CACACA_site7772] | 9.405 ± 0.035
CATAACATAAAATAGGTGCACAAAAATTGTAATTGA | 11.37 ± 0.021
GAATAAATATTAAATGTGCACTTGAATAGATGTAAA | 10.1 ± 0.16
GTTTTATAAAAAGGCGCACACATATACATAAATATA [CACACA_site1864] | 8.47 ± 0.37
TATACGGACTCTAAGTGTACTTAAAATAATTCAAAC [XGTACX_site3606] | 7.75 ± 0.53
TTTTTTATTTAAAGTAGTACTTTTTAGAAAACAAAA [XGTACX_site6759] | 7.68 ± 0.29
ATATATTTTTTAAACACACACATAAATATTTGTGTA [CACACA_site2879] | 7.84 ± 0.49
ATATATATATATAAAGTGCAAAAATGAAAGTAAGAC [GTGCAC_site9850] | 10.4 ± 0.21
TTTTTTTTTTTTTTTGCACACTTAAATTTGGTGGGG [CACACA_site2344] | 9.89 ± 0.19
TATATATATATATTCACACATAAAAATAAAATAAAA [CACACA_site4774] | 9.2 ± 0.13
AGTATTATATTTGTATGTACGTAGTAATATATAAAA [XGTACX_site528] | 7.86 ± 0.6
TTTGCGTAGAAATGTGTGCACTGATATTTATAATAA [GTGCAC_site9526] | 10.6 ± 0.035
CATTTATATAAAGAATGTACACACAGAAATGCACAC [XGTACX_site4718] | 10.2 ± 0.2
TATATCTATTTCAAATGTACTTATATGATTCTTATA [XGTACX_site6277] | 7.67 ± 0.2
TGATTATAAAAGTAGGTGCTACAAAAATTACACATT [GTGCAC_site9530] | 8.7 ± 0.45
ATTATTATAGATATAACACACATAATTACATACTTA [CACACA_site6837] | 7.97 ± 0.14
TTAGTAAATACATTTGCACACATTATTTTTTAACAT [CACACA_site5448] | 9.36 ± 0.11
ACATATATTGTACATACACACCTATATAAATATCCT [CACACA_site7503] | 8.24 ± 0.54
GGTTAAAAAAAGCATACACACTATCCTCTTTGCTCT [CACACA_site7246] | 7.9 ± 0.65

Sequence | gcPBM binding intensity (ln)
AACATTTTAAATTATACACACATTTTGAATATATAT [CACACA_site3470] | 7.78 ± 0.53
ATGAAACAGTAACATTGTACTTTTACAAAAAAATAA [XGTACX_site806] | 7.7 ± 0.33
TATTTAATTATATAAAATTAAATTTTTAATTCTTCC [CACACA_negctrl_site473] | 7.28 ± 0.53
TATATATATATGTGCACACATATATAATATGTATAA [CACACA_site715] | 10.1 ± 0.42
TATCATATATGAAGGTGTACGATTTATTATATAAAT [XGTACX_site7010] | 7.87 ± 0.54
AGAATTAAAATAAAGGTGCATTTTTTTGTTTCATGT | 9.94 ± 0.23
ATAGTTACACAATGGTGTACAAGTCAATATATTTCT [XGTACX_site4614] | 7.95 ± 0.33
TATATATTATATATATGTACATATTGTTGTGTATAT [XGTACX_site767] | 7.92 ± 0.43
TTTATTTTATCATTTGCACACGCACCCCCACATAAA [CACACA_site8007] | 10.4 ± 0.26
ATATATATATAATAAGTGCAAAAAAAAGAAAAAAAT | 10.18 ± 0.035
TATTCGTGCAATAATGGTACACTTATAAATTATTCA [XGTACX_site1430] | 10.7 ± 0.71
ATGGCATAAATATATGCACACACAAAAAAAAAAAAA [CACACA_site7902] | 8.98 ± 0.11
AATGTCATCATATTCATATATATTTATTTCTTTTTG [GTGCAC_negctrl_site500] | 7.68 ± 0.57
TTTTTTTTTTTTCACGTGCACTATACATATAAGTAA | 11.1 ± 0.23
CATCAAGTGAATTGTTGTACTTTACATTGTTTTTAT [XGTACX_site7261] | 7.89 ± 0.69
AATTTAAAGTTTTTTTTTTTTTTTTTTTTTTTTTTG [CACACA_negctrl_site1082] | 7.39 ± 0.31
TAAAATTTGTACATAGTGCAATTTTTTTTTTTTTTT | 9.81 ± 0.099
ATATTACAAATATAATGTACAAAATATAAATATGCA [XGTACX_site8106] | 7.62 ± 0.3
GAAGTAGATGGAAAAGTGCACTGTAATGGTTATATT | 10.6 ± 0.035
GGAGAATAGTGGAAAACACACACGTTTGAGATATGG [CACACA_site1168] | 7.92 ± 0.91
TTTTGTTATTTTTCAGTGCAATATGATAATAATATA | 10.5 ± 0.46
AATAACAAAATATTAACACACATAACATATTATAAA [CACACA_site2803] | 7.55 ± 0.47
TATTCGTGCAATAATAGTACACTTATAAATTATTCA [XGTACX_site8993] | 11.2 ± 0.66
TTAACAAATAAATGCACACATATATATAAATAATAT [CACACA_site28] | 9.52 ± 0.35
AGAAAGGATATAAGCGTAGCTATATCATAAAAAATG [GTGCAC_negctrl_site332] | 7.58 ± 0.74
AAAATATAATATAATGCACACATAAAAAAAAAATCA [CACACA_site7922] | 10.8 ± 0.64

Sequence | gcPBM binding intensity (ln)
TTATATTATTCGTGTGTGCACGATATTTCATAATTG [GTGCAC_site9767] | 10.1 ± 0.2
ATCAACATTACATTTAGTACACATATATTTCTATGT [XGTACX_site4436] | 8.16 ± 0.36
ATAAAAAAATTAAATACATGCACATATACACATACA [TGCATGCA_site129] | 8.17 ± 0.38
GGGAAACGATTTAATACACACACGTATTATATATAT [CACACA_site1160] | 8.48 ± 0.59
ATTATGCACGGACACACACACACACCCCTAAAAAAT [CACACA_site5426] | 10.4 ± 0.49
AGATATTTATTGAGTGCATGTTATAAAGGGAAAAAA [TGCATGCA_site88] | 9.04 ± 0.17
TTTGTTTTTCATAGTGCACACATAACCAAAAATAGT [CACACA_site9030] | 11.3 ± 0.46
ACGGAAAAAGAAAAGGTGCATATGGACACAATATAT | 10.85 ± 0.099
GCTATTAATTTATAAGCACACAATATAAATATATAT [CACACA_site2251] | 8.46 ± 0.057
TATAATGTATGTAGTGCACACCTCTATAATATATTA [CACACA_site8560] | 10.9 ± 0.64
ATGTTCTTTAAAACCACACACCCCCCAACCCCCCTC [CACACA_site2373] | 10.6 ± 0.36
TATAAATATTTATGTACACACATATACATGTTGAAT [CACACA_site5684] | 7.95 ± 0.43
ATATTTTATTATATAGGTACACATAATTTCATGTAA [XGTACX_site415] | 7.83 ± 0.52
TATGTATATATTTACGCATGCTACTCTATTTTGAGA [TGCATGCA_site990] | 7.64 ± 0.48
AAAATTTAATATAATGCACACATAAAAAAAAAAAAA [CACACA_site7923] | 11 ± 0.93
TTCAATAGTAAGTATACACACATATATATATATAAA [CACACA_site2687] | 7.82 ± 0.47
AATAGCAATTTGGGGTGTACACACACCTTATTTAAA [XGTACX_site2234] | 8.04 ± 0.23
AGTGCATACATGAATTGTACTTTAAAATAAATTCTA [XGTACX_site8156] | 9.7 ± 0.52
ACAAATCTAAGATAGTGTACATTTATATATATATAT [XGTACX_site8740] | 9.4 ± 0.24
AAGGATATAACATACACACACACACGGATATAAATA [CACACA_site7867] | 7.91 ± 0.6
TATATATAAATATATGTGCACTTTTTATATTTATAT | 11 ± 0.13
TTTTTTTTTTTTTGTACATGCAAATATTATGAACAC [TGCATGCA_site571] | 8.28 ± 0.53
AAATCCATATAGGATTGTACATATATTATATATATA [XGTACX_site8818] | 8.46 ± 0.39
CCAGGAAAAATTTATTGTACATATATTTTTATGCTC [XGTACX_site7154] | 7.68 ± 0.53
ATTATCAATATGAAGGTGCATTTAAATAATATTTAC | 11.3 ± 0.7
CAATATTATTATATTTGTACACATGCGTATTTTTTA [XGTACX_site4154] | 7.74 ± 0.47

Sequence | gcPBM binding intensity (ln)
TATTATTATTTTATGGTGCAAAAAAAAAAAAAAAAA | 10.9 ± 0.61
AATATTCAATATAAAGTGCATTATTGTGCCCCTAAT | 11.3 ± 0.64
ATATAATAAATGTAGGTGCATAAAAATATTTTGTTA [GTGCAC_site9780] | 11 ± 0.45
ATAAAGATTAACAAAGTGCATTTATATATATAATCT [GTGCAC_site9407] | 9.865 ± 0.092
AATATAATATAATGCACACATAAAAAAAAAAAAAAA [CACACA_site304] | 11.1 ± 0.87
ATTTTATTTTATTAAGTGCAAAAAAAAAAAAAGAAA | 10.2 ± 0.32
ATATACACTTAATTTTTTATAAAAAAAAATTTATAT [CACACA_negctrl_site498] | 7.66 ± 0.43
TTAATTATGGACAGGGTGCACATGAATAATAATACC | 11 ± 0.18
AATGCTATCATTAATGCACACATTTAAACTTAATAT [CACACA_site5878] | 11 ± 0.61
TTGTTCTATATATATGCATGCACGTATGTTAAATTA [TGCATGCA_site659] | 11.3 ± 0.23
AAATAATTTATATGTAGTACATGTTGTAGATAATTT [XGTACX_site1031] | 8.16 ± 0.28
ATAACTTTTTAAAAGACACACATAAGAAAAACAAAA [CACACA_site723] | 8.08 ± 0.64
CAGCTCTTAAAAATTACACACATATACACATATATA [CACACA_site9073] | 7.5 ± 0.54
TATTTTTATTATATGGTGCATATATACATACATATA | 10.7 ± 0.79
AAAGATGGAGTGATATGTACTGATATATTATTATAT [XGTACX_site6500] | 7.62 ± 0.67
ATGTTCATTATATGCACACATATATATAAATGTAAT [CACACA_site2908] | 9.34 ± 0.3
TATTTTTATAAGAGCATGCACTGTTTAAAATGGTAT | 8.37 ± 0.45
TTAATATAGGGAAAAAAAAGAAAATCGAAAATGTGT [CACACA_negctrl_site834] | 8 ± 0.75
TTTTATTGTTTTTTTTTTTTTTCTTTTTTTTTTTTT [CACACA_negctrl_site1094] | 7.91 ± 0.46
ATATATATTATGTGTGTGCACTTTTGTTATTATTAT | 9.83 ± 0.014
ATTATATATATGTGCACACAAAAGATATATATATAT [CACACA_site5205] | 10.2 ± 0.13
TATAATTTTTTTTGGGTGCTTGGGTAAATTTTATTA | 8.34 ± 0.42
TTAGTTTATTGGTACTGTACTTTTTTTTTCTCCATT [XGTACX_site8618] | 8.02 ± 0.33
